Screening results as filed in PubChem.
Most compounds without a hit are left out; they make up all but 6.9% or so of the library.
VDR inh = vitamin D3 receptor (human) inhibition | P11473 | VDR-SRC2-3 peptide fluorescence polarization, 2 h | Potency, µM, for the others: max response, negative = inhibition, actives largely listed as inhibitors | 400,000 compounds, 0.93% hits | AID 504847; also: % is scaled to controls: 0 for no effect and ±100 for the full control effect
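Inhibition of the VDR/SRC2-3 peptide interaction is quantified by fluorescence polarization. Compounds (23 nl, pintool) incubate with the reagents for 2 hours at ambient room temperature.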
JMJD2A Tudor = inhibitors of human JMJD2A Tudor domain. O75164. AlphaScreen JMJD2A-Tudor / H3K4me3 peptide binding. Potency, µM (top dose mostly 114 µM), without a hit: top-dose activity change, negative = inhibition, most hits filed as inhibitors. 390,000 compounds, 4.4% hits; also: % is scaled to controls: 0 for no effect and ±100 for the full control effect; nearly all actives have a fitted effect of over 50% in size
HP1b chromo inh = inhibitors of HP1-beta chromodomain binding to methylated histone tails. P83916. Potency, µM (top dose mostly 114 µM), for the others: at the highest dose activity change, negative = inhibition, hits mostly inhibitors. AlphaScreen HP1-beta / biotin-H3K9me3 peptide binding. 390,000 compounds, 0.56% hits; also: nearly all actives have a fitted effect of over 70% in size
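AlphaScreen: HP1-beta (50 nM) preformed 30 min with biotin-H3(1-18)K9me3 peptide (50 nM) in PBS pH 7.4, 0.01% Tween-20. Compound added for 30 min at RT, then streptavidin donor/nickel chelate acceptor beads (10 ug/mL) for 30 min.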
PLK1 PBD block = inhibitors of human PLK1 polo-box domain binding. Plk1 PBD binding of FITC phosphopeptide, fluorescence polarization. Potency, µM, for the others: max response, negative = inhibition, hits mostly inhibitors. 360,000 compounds, 2.8% hits; also: series mostly up to about 57 µM; % is scaled to controls: 0 for no effect and ±100 for the full control effect; nearly all actives have a fitted effect of over 65% in size
BAZ2B inh = blocks human BAZ2B; AlphaScreen BAZ2B-H3K14Ac peptide displacement; Potency, µM (series often up to 114 µM), without a hit: at the highest dose activity change, negative = inhibition, usual class: inhibitors; 360,000 compounds, 4.4% hits; also: % is scaled to controls: 0 for no effect and ±100 for the full control effect; nearly all actives have a fitted effect of over 60% in size
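In this displacement format the biotinylated H3(5-23) peptide acetylated at Lys14 serves as ligand at 50 nM, with BAZ2B at 50 nM in PBS pH 7.4 containing 0.01% Tween-20. Donor and acceptor beads are 10 ug/mL final.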
L3MBTL1 inh = inhibitors of human L3MBTL1 | AlphaScreen L3MBTL1–H3K9me1 peptide binding | Q9Y468 | 230,000 compounds, 0.66% hits | Potency, µM (series often up to 57.1 µM), without a hit: at the top dose activity, negative = inhibition, hits mostly inhibitors; also: % is scaled to controls: 0 for no effect and ±100 for the full control effect; nearly all actives have a fitted effect of over 60% in size
Target sequence (Q9Y468 whole entry, looked up): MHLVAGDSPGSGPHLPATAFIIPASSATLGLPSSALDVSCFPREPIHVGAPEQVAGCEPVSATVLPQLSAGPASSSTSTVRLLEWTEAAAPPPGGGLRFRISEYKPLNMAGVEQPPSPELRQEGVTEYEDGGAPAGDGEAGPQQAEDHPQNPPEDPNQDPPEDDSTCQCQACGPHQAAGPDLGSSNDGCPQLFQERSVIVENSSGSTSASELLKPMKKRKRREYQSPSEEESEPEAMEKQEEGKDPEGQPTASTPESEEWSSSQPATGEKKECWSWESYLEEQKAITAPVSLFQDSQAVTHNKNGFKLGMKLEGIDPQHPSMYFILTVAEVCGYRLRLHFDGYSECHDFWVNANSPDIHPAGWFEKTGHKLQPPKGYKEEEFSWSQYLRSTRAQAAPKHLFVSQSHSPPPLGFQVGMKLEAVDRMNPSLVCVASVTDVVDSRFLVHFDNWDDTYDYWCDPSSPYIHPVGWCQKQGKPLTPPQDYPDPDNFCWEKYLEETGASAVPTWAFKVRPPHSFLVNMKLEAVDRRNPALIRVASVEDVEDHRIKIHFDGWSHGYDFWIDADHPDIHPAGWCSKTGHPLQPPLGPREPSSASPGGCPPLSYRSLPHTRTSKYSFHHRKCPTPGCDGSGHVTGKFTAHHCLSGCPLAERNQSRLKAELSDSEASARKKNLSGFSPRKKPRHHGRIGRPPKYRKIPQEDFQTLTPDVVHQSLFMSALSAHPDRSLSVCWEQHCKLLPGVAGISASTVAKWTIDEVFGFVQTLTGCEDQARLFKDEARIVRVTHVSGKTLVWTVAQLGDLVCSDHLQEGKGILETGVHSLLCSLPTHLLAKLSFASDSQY
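AlphaScreen assay: L3MBTL1 (50 nM final) was preincubated 30 min at room temperature with biotinylated H3(1-15)K9me1 peptide (75 nM final), then 30 min with library compounds; streptavidin donor and nickel chelate acceptor beads (10 ug/mL final) added, 30 min dark.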
An asterisk follows results filed as active; [ ] = another dose, or the depositor's remark. Calls follow the shape of the dose curve; as a rule, active = well fitted curve in the direction sought with a large enough effect; inconclusive = small, poorly fitted or top-dose-only effect, or another doubt; inactive = no such curve, though single readings can be large; an effect the other way counts as inactive or inconclusive. Potency is read from the fitted curve at half-maximal effect.

What do the screens show for `COC(=O)Cc1[nH]n(-c2nc3ccccc3s2)c(=O)c1C(C)=Nc1ccc(C)cc1`?
VDR inh: 0.6%; JMJD2A Tudor: 35.5µM*; HP1b chromo inh: 25.7%; PLK1 PBD block: 1.0%; BAZ2B inh: 39.8µM*; L3MBTL1 inh: 1.1%

Results for C/C(=N\NC(=O)c1ccccc1)c1cc2cc([N+](=O)[O-])ccc2oc1=O ?
VDR inh: -2.6%; JMJD2A Tudor: -33.6%; HP1b chromo inh: -7.8%; PLK1 PBD block: 23.8µM*; BAZ2B inh: inconclusive; L3MBTL1 inh: -2.1%

What do the screens show for `CN1/C(=C\C(=O)c2cccnc2)C(C)(C)c2ccccc21`?
VDR inh: -15.6%; JMJD2A Tudor: 28.3%; HP1b chromo inh: 67.9%; PLK1 PBD block: 3.5%; BAZ2B inh: 8.7%; L3MBTL1 inh: 20.8%

Results for Cc1[nH]c(=S)c(C#N)c(-c2ccco2)c1C(=O)N(C)C ?
VDR inh: 1.3%; JMJD2A Tudor: 3.98µM*; HP1b chromo inh: -24.7%; PLK1 PBD block: -21.4%; BAZ2B inh: -35.7%; L3MBTL1 inh: -10.6%

Results for CCCc1nnc(SCC(=O)O)n1CC ?
VDR inh: -9.7%; JMJD2A Tudor: -4.4%[11.4 µM]; HP1b chromo inh: 60.4%; PLK1 PBD block: -12.1%; BAZ2B inh: -21.6%

What do the screens show for `COc1ccc(Cl)cc1Nc1cc(C)nc2nc(-c3ccccc3C)nn12`?
VDR inh: 8.0%; JMJD2A Tudor: -11.0%; HP1b chromo inh: 51.3%; BAZ2B inh: -0.7%

What do the screens show for `Cc1ccccc1NC(=O)NC1(C(=O)N2CCC(O)CC2)CCCCC1`?
VDR inh: -5.3%; JMJD2A Tudor: 0.7%; HP1b chromo inh: 21.8%; PLK1 PBD block: -1.1%; BAZ2B inh: -1.5%

What do the screens show for `COc1ccc(CN2CC(=O)N(c3cc(Cl)ccc3C)C2=S)cc1OC`?
VDR inh: -10.2%; JMJD2A Tudor: -30.8%; HP1b chromo inh: 6.8%; PLK1 PBD block: -25.1%; BAZ2B inh: 4.4%

What do the screens show for `O=C(CCC1CCCC1)N1CCC(N2CCN(c3ccccc3)CC2)CC1`?
VDR inh: -1.5%; JMJD2A Tudor: 1.41µM*; HP1b chromo inh: inconclusive; PLK1 PBD block: 0.2%; BAZ2B inh: 31.6µM*

How did CC1(C(=O)NS(=O)(=O)c2ccc3c(c2)CCO3)CCN1C(=O)C1(c2ccc(Cl)cc2)CCC1 (stereo not drawn) do in these assays?
PLK1 PBD block: -12.7%

What do the screens show for `O=[N+]([O-])c1ccc(Sc2ncccn2)c([N+](=O)[O-])c1`?
VDR inh: -7.3%; JMJD2A Tudor: -22.1%; HP1b chromo inh: 9.6%; PLK1 PBD block: -11.0%; BAZ2B inh: -30.0%; L3MBTL1 inh: -6.5%

Results for C[n+]1c(-c2ccccc2)cc2c(=Cc3ccc([N+](=O)[O-])cc3)c3ccccc3n21 ?
VDR inh: inconclusive; JMJD2A Tudor: 44.7µM*; HP1b chromo inh: inconclusive; PLK1 PBD block: 2.12µM*

How did Oc1c(C(c2cccc(Br)c2)N2CCCC2)sc2nc(-c3ccco3)nn12 (stereo not drawn) do in these assays?
VDR inh: -5.2%; JMJD2A Tudor: inconclusive; HP1b chromo inh: 18.1%; BAZ2B inh: inconclusive

What do the screens show for `CCOC(=O)C1(CC2CCCCO2)CCN(C(=O)NCc2ccccc2)CC1` (stereo not drawn)?
VDR inh: 7.9%; JMJD2A Tudor: 2.7%; HP1b chromo inh: 34.9%; PLK1 PBD block: -3.0%; BAZ2B inh: 2.2%; L3MBTL1 inh: -3.0%

What do the screens show for `CCCc1cc(C(=O)N/N=C/c2cccn2C)cs1`?
VDR inh: -17.3%; JMJD2A Tudor: inconclusive; HP1b chromo inh: inconclusive; PLK1 PBD block: 1.3%; BAZ2B inh: 44.7µM*

How did Cc1cc(SCC(=O)N/N=C/c2ccc(O)c(O)c2)nc2ccccc12 do in these assays?
VDR inh: -14.6%; JMJD2A Tudor: inconclusive; HP1b chromo inh: inconclusive; PLK1 PBD block: -11.0%; BAZ2B inh: 44.7µM*; L3MBTL1 inh: inconclusive

Results for Cc1cc(N2O[C@H]3C=C[C@@H]2C3)no1 ?
VDR inh: 0.0%; JMJD2A Tudor: 79.4µM*; HP1b chromo inh: -0.7%; PLK1 PBD block: inconclusive; L3MBTL1 inh: 8.8%

How did O=C(c1ccc2c(=O)n(CC3CCCO3)c(=S)[nH]c2c1)N1CCN(C(=O)c2ccco2)CC1 (stereo not drawn) do in these assays?
VDR inh: 1.8%; JMJD2A Tudor: inconclusive; HP1b chromo inh: 56.0%

How did O=C(Nc1oc2ccccc2c(=O)c1-c1ccc(Cl)cc1)c1ccco1 do in these assays?
VDR inh: 3.5%; JMJD2A Tudor: -14.2%; HP1b chromo inh: 45.1%; PLK1 PBD block: -13.4%; BAZ2B inh: -21.2%

What do the screens show for `NC(=O)NS(=O)(=O)Oc1ccccc1`?
VDR inh: 9.8%; JMJD2A Tudor: 89.1µM*; HP1b chromo inh: 13.0%; PLK1 PBD block: -8.4%; BAZ2B inh: -8.8%; L3MBTL1 inh: 15.3%

Results for CCn1c2ccccc2c2cc(CN3CCN(Cc4ccccc4C)CC3)ccc21 ?
VDR inh: -14.7%; JMJD2A Tudor: 5.62µM*; HP1b chromo inh: inconclusive; BAZ2B inh: 56.2µM*

What do the screens show for `CC(=O)Nc1ccc(NS(=O)(=O)c2ccc3ccccc3c2)cc1`?
VDR inh: inconclusive; JMJD2A Tudor: 28.2µM*; HP1b chromo inh: -9.1%; PLK1 PBD block: 7.52µM*; BAZ2B inh: -6.4%

What do the screens show for `COc1cccc(C(=O)N2CCCCC2CCN2CCCCC2)c1` (stereo not drawn)?
VDR inh: 10.4%; JMJD2A Tudor: 0.9%; HP1b chromo inh: 43.3%; BAZ2B inh: -0.1%

Results for Clc1ccc2c(NNc3ccccc3Cl)ccnc2c1 ?
VDR inh: 10.7%; JMJD2A Tudor: inconclusive; HP1b chromo inh: -17.8%; PLK1 PBD block: -9.4%; BAZ2B inh: 2µM*; L3MBTL1 inh: inconclusive

What do the screens show for `COc1ccccc1NC(=O)c1oc2ccccc2c1NC(=O)Cc1cccs1`?
VDR inh: 65.8%; JMJD2A Tudor: -23.5%; HP1b chromo inh: 36.0%; BAZ2B inh: -10.7%

How did Cc1ccc(C)c(S(=O)(=O)N2CCN(C(=O)c3cccnc3)CC2)c1 do in these assays?
VDR inh: -13.6%; JMJD2A Tudor: 0.0%; HP1b chromo inh: 69.7%; PLK1 PBD block: -5.8%; BAZ2B inh: 6.7%

What do the screens show for `Cc1ccc(NC(=O)CN2CCN(C(=O)c3ccco3)CC2)cc1S(=O)(=O)N(C)C`?
VDR inh: -9.8%; JMJD2A Tudor: 6.31µM*; HP1b chromo inh: inconclusive; PLK1 PBD block: -14.0%
